Measurements from ChEMBL document CHEMBL1201862, “PubChem BioAssay data set” (2004).
Out of some 400,000 compounds screened, about 2,100 (0.53%) were called active. Roughly 14% stayed inconclusive and do not appear here. How the calls were made is not given here. The sample as a whole holds a higher share of actives than the screen did.

target: Ataxin-2 (Homo sapiens) (UniProt Q99700); experiment: qHTS for Inhibitors of ATXN expression.; assay type: functional
Sequence (Q99700 whole entry): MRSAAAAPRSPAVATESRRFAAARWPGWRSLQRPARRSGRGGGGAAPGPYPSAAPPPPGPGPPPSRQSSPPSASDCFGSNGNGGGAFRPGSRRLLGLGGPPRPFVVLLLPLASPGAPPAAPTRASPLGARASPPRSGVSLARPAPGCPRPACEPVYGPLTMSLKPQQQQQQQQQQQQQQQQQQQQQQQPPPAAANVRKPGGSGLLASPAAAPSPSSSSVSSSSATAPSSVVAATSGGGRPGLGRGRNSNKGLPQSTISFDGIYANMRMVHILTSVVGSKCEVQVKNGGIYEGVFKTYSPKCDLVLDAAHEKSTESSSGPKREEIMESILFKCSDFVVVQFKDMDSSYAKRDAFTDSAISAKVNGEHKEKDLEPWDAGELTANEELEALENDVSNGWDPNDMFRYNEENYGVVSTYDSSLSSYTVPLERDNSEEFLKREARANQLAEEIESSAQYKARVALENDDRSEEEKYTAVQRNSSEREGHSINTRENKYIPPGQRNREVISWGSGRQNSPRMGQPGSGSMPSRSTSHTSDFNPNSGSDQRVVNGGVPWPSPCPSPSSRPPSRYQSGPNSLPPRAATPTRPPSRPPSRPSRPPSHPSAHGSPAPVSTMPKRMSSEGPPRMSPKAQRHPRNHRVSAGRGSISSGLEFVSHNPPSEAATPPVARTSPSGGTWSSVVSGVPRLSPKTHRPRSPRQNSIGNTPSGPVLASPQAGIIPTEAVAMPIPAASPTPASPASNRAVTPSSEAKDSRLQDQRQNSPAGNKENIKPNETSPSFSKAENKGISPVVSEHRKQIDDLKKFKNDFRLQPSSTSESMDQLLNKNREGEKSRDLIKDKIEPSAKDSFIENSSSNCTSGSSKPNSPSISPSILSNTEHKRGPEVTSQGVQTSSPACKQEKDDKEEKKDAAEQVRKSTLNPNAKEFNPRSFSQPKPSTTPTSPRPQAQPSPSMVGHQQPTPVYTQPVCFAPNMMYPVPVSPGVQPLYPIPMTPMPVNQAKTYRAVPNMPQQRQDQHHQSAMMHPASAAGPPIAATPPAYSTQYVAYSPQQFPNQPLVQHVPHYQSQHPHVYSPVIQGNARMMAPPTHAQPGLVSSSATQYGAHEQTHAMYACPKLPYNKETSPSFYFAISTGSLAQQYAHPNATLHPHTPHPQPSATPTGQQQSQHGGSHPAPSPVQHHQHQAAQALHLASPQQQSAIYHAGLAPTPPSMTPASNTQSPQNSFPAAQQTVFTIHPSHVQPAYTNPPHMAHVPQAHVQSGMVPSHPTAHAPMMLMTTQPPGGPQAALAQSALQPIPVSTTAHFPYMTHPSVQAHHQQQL

SMILES	Potency
Nc1nc(O)c(NC=O)c(Nc2ccc(Cl)cc2)n1	inactive
CC(C)C[C@H]1CN([C@@H](CC(C)C)CN2CCC[C@H]2CN2C(=O)C(=O)NC[C@@H]2Cc2ccc(O)cc2)C(=O)C(=O)N1CC1CCCCCC1	35.5 µM (active)
COc1cccc(-c2nc(CS(=O)(=O)CC(=O)Nc3cccc(C)c3C)c(C)o2)c1	7.08 µM (active)
CCc1ccc(S(=O)(=O)N2CCN(Cc3ccco3)CC2)cc1	inactive
Cc1ccc(-n2nc(C)c(NC(=O)CCl)c2C)cc1C	35.5 µM (active)
Cc1cc(=O)oc2cc(NS(=O)(=O)c3ccc(F)cc3)ccc12	inactive
COc1cc(CNC(C)(C)CO)cc(Br)c1OCc1ccccc1	inactive
CCC[C@@H](CN[C@@H](CNC)[C@H](C)CC)NCC1CCC(C(C)(C)C)CC1 (stereo partly specified)	35.5 µM (active)
CC(=O)Cn1c(=O)oc2ccccc21	inactive
Nc1c(C(=O)c2ccccc2)sc(Nc2ccc(Cl)c(Cl)c2)c1C(=O)Nc1ccccc1	28.2 µM (active)
Cc1nc2ccccc2c2oc(C(=O)N3CCC(N4CCCCC4)CC3)cc12	5.62 µM (active)
C=C1C(=O)[C@]23C[C@H]1CC[C@H]2[C@]1(C)[C@@H](O)CC[C@@](C)(C(=O)O)[C@H]1C[C@@H]3O	12.6 µM (active)
COc1ccc(-c2c(C)n[nH]c2-c2ccc(OC)c(C)c2O)cc1	39.8 µM (active)
Cc1c(O)ccc2cc(S(=O)(=O)c3ccccc3)c(=O)oc12	inactive
Oc1ccccc1C=NN=Cc1c(O)ccc2ccccc12	inactive
C=CCn1c(S)nnc1-c1oc2nc(-c3ccccc3)cc(-c3ccccc3)c2c1N	inactive
Cc1ccc(NC(=O)Cc2ccc(Cl)cc2)nc1	inactive
CC(C)N(Cc1ccccc1)C(=O)COC(=O)c1cnc(Cl)c(Cl)c1	39.8 µM (active)
CC1CCN(S(=O)(=O)N2CCN(C(=O)c3ccc4c(c3)OCO4)CC2)CC1	inactive
Nc1cccn2c(-c3ccc(Cl)cc3)cnc12	inactive
C/C(=N\Nc1nc2ccccc2[nH]1)c1ccc(Cl)s1	inactive
CC[C@@]1(c2ccccc2OC)ON(c2ccccc2C(F)(F)F)C1=O	22.4 µM (active)
COc1ccc(/C=N/Nc2ncnc3sc4c(c23)CCCC4)cc1OC	inactive
O=C(CSc1ncccn1)N1CCc2ccccc2C1	inactive
COC(=O)C(=C/C(C)=C/c1cccnc1)C(=O)OC	22.4 µM (active)
Cc1cc2oc3cc(NCCC4CCCN4C)ccc3c(=O)c2cc1C (stereo unspecified)	inactive

SMILES	Potency
CCc1cc(=O)oc2c(CN3CCN(C)CC3)c(O)ccc12	inactive
COc1cc(CNCCc2c[nH]c3ccccc23)ccc1OCc1ccc(F)cc1	35.5 µM (active)
CCOc1ccc(/C=N/NC(=O)Cc2cccs2)cc1	inactive
O=C(COc1ccc(Cl)cc1)N(Cc1cccs1)C1CCS(=O)(=O)C1 (stereo unspecified)	inactive
CN(C)C(=O)COc1ccc2c(-c3ccccc3)cc(=O)oc2c1	inactive
CCOCCCn1c(=N)c(C(=O)NC2CCCC2)cc2c(=O)n3cccc(C)c3nc21	inactive
Nc1cccc2c1C(=O)N(C(=O)c1ccco1)C2=O	inactive
Cc1ccc(C)c(OCC(O)CN2CCC(Cc3ccccc3)CC2)c1 (stereo unspecified)	39.8 µM (active)
CC1=CC(C)(C)Nc2ccc(OC(=O)CN3C(=O)c4ccccc4C3=O)cc21	25.1 µM (active)
CCOC(=O)c1cnc2ccc3ccccc3c2c1O	inactive
COc1ccc(-c2cc3ccc(O)c(CN4CCCCC4C)c3oc2=O)cc1OC (stereo unspecified)	inactive
Oc1ccc(NCc2ccc(OCc3ccccc3Cl)cc2)cc1	22.4 µM (active)
CC1=CN2C(=N)/C(=C/c3cc(Cl)c(O)c(Cl)c3)C(=O)N=C2S1	inactive
CCOc1cccc(NC(=O)c2sc3nc(-c4ccc(F)cc4)ccc3c2N)c1	inactive
O=C1c2cccc3cccc(c23)N1Cc1ccc(F)cc1	inactive
COc1cc2nc(/C=C/c3ccc(N(C)C)cc3)sc2cc1SC	inactive
O=C(Oc1ccc2c(-c3ccccc3)cc(=O)oc2c1)C1CCCCC1	inactive
COC(=O)C1=CN(Cc2ccc(OC)c(OC)c2)C=C(C(=O)OC)C1c1cccc(OC)c1OC	inactive
Cc1ccc(-c2nc(Nc3ccc(N4CCOCC4)cc3)c3ccccc3n2)cc1	inactive
CCN(CC)CCNC(=O)C(Cl)=C1C(Cl)=C(Cl)C(Cl)=C1Cl	44.7 µM (active)
O=C(O)c1cc(N/N=C/c2cccc3ccccc23)ccc1Cl	inactive
CCCOc1ccc(C2c3c(-c4ccccc4O)n[nH]c3C(=O)N2CCCOCC)cc1OCC (stereo unspecified)	22.4 µM (active)
O=C(CCl)N1c2ccccc2Sc2c1ccc1ccccc21	26.7 µM (active)
CCOC(=O)C1=C(COc2ccccc2)NC(=O)NC1c1ccc2ccccc2c1 (stereo unspecified)	35.5 µM (active)
Cc1nonc1CC(=O)N1CCCC(C(=O)c2ccc(Cl)cc2)C1 (stereo unspecified)	inactive
CN(C)c1ccc(/C=N/NC(=O)c2ccccn2)cc1	inactive

SMILES	Potency
Clc1ccc(C2=NN(c3ccccc3)C(c3ccco3)C2)cc1 (stereo unspecified)	inactive
Cc1ccc(-c2cn3nc(C)c(C)nc3n2)cc1	inactive
CCCCN(CCCC)CC(O)Cn1c2ccccc2c(=O)c2ccccc21 (stereo unspecified)	inactive
O=C(C[C@H]1C/C=C\C[C@@H](NC(=O)OCC2c3ccccc3-c3ccccc32)C(=O)O[C@@H](c2ccccc2)CNC1=O)N[C@H](CO)Cc1ccccc1	31.6 µM (active)
COC(=O)C1=C(C)NC(=O)NC1c1ccc(N2CCC(c3ccccc3)=N2)cc1 (stereo unspecified)	inactive
CC(C)c1ccc(CN2CCN(S(=O)(=O)c3ccc(Cl)s3)CC2)cc1	inactive
CC(Oc1cccc(Cl)c1)C(=O)Nc1nc(-c2ccccn2)cs1 (stereo unspecified)	39.8 µM (active)
Cc1ccc(Nc2nc(-c3ccc(O)cc3O)cs2)nc1	44.7 µM (active)
Cn1c(=O)c2nc(NCc3ccccc3)cnc2n(C)c1=O	inactive
COc1ccc(-c2c(C)c3ccc(O)c(CN4CCN(CCO)CC4)c3oc2=O)cc1OC	inactive
Cn1c(=O)c([N+](=O)[O-])c(Cl)c2ccccc21	29.9 µM (active)
Cc1cccc(-n2cnc3cc(C(=O)NCCN4CCOCC4)ccc32)c1	inactive
O=S(=O)(NCC(Nc1ccc(Cl)cc1)c1ccccc1)c1ccccc1 (stereo unspecified)	22.4 µM (active)
COc1ccc(NC(=O)CSc2c3c(nc4ccccc24)CCCC3)c(OC)c1	39.8 µM (active)
CCOC(=O)c1c(N=C(S)Nc2ccccc2)sc2c1CCN(CC)C2	inactive
COc1ccc(C(=O)c2oc3ccc(OC)cc3c2NC(C)=O)cc1	inactive
COc1ccc(C(=O)/C=C/c2ccc(O)cc2)c(O)c1CC=C(C)C	39.8 µM (active)
C=CCn1c(N)c(C(=O)OCCC)c2nc3ccccc3nc21	inactive
CCC(C)n1c(=N)c(C(=O)NC2CCCC2)cc2c(=O)n3ccccc3nc21 (stereo unspecified)	inactive
COc1cccc(C(=O)/C=C/c2ccc(OCC#N)c(OC)c2)c1	31.6 µM (active)
O=C(O)c1cc([N+](=O)[O-])ccc1-c1ccc([N+](=O)[O-])cc1C(=O)O	inactive
O=C(CC[C@H]1O[C@@H](n2ccc(=O)[nH]c2=O)[C@H](O)[C@@H]1O)N[C@H](Cc1ccccc1)C(=O)NCCCN1CCCC1=O	inactive
Cc1cccc(NC(=O)c2c(C)nn(-c3ccccc3)c2Cl)c1	inactive
COc1ccc(C(=O)C(CCCCC(CN(C)C)C(=O)c2ccc(OC)cc2)CN(C)C)cc1 (stereo unspecified)	31.6 µM (active)
COC(=O)c1c(-c2ccc(N(C)C)cc2)sc2ccc(OC)cc12	inactive
CN(C1=NS(=O)(=O)c2ccccc21)c1ccc(OC(=O)c2ccncc2)cc1	inactive

SMILES	Potency
Cc1ccc(O)c(NC(=S)NC(=O)c2ccc(-c3ccc(Cl)cc3)o2)c1	22.4 µM (active)
CC/C(=C\C1CCCCC1)C(NP(=O)(c1ccccc1)c1ccccc1)c1ccccc1 (stereo unspecified)	35.5 µM (active)
Cc1[nH]c2ccccc2c1C(O)CN1CCC2(CC1)OCCO2 (stereo unspecified)	inactive
COc1ccc(C2C=C(c3ccccc3)Nc3nc(NS(=O)(=O)c4ccc(Cl)cc4)nn32)cc1 (stereo unspecified)	inactive
CC(=O)N1CCN(c2ccc(NC(=O)c3cccc(F)c3)cc2)CC1	inactive
CSc1ncc(C(=O)Nc2ccccc2Cl)c(C)n1	inactive
O=C1c2ccc([N+](=O)[O-])cc2C(=O)N1c1ccc(Cl)cn1	inactive
CC(C)OC(=O)CSc1nc(Cc2ccccc2)nc2ccccc12	inactive
COc1ccccc1C1c2c(-c3ccc(Cl)cc3)n[nH]c2C(=O)N1c1ccc(C)cc1 (stereo unspecified)	39.8 µM (active)
Cc1nn(-c2ccccc2)c(C)c1C(=O)OCC(=O)Nc1ccccc1Cl	inactive
COc1cc(CN2CCCC(CO)(Cc3cccc(Cl)c3)C2)cc(OC)c1O (stereo unspecified)	inactive
C=CCC[C@@H](Cc1ccc(F)cc1)C(=O)OC[C@H](C)NC(=O)[C@H](CC=C)CC(=O)N(CCO)Cc1ccccc1	28.2 µM (active)
COC(=O)C1CCN(C(=O)COC(=O)c2ccc(N3CCCC3=O)cc2)CC1	inactive
OC[C@@H]1[C@@H](c2ccccc2)C(c2cccc(Cl)c2)=NN1c1ccccc1	inactive
COc1ccc(-c2cn3nc4c(nc3n2)CCCC4)cc1	inactive
CCc1cnc(Nc2nc(C(N)Cc3ccc(Cl)cc3)cs2)nc1 (stereo unspecified)	35.5 µM (active)
CCCCCC(=O)Nc1ncc2c(n1)CC(c1cccs1)CC2=O (stereo unspecified)	inactive
Brc1ccc(C2CC(c3ccccc3)=Nc3ccccc3N2)cc1 (stereo unspecified)	inactive
COc1ccccc1NS(=O)(=O)c1ccc(C)c(NC(=O)c2c(C)noc2C)c1	inactive
COc1ccccc1N1C(=O)C2C(C(=O)c3ccccc3)=NN(c3ccccc3)C2C1=O (stereo unspecified)	inactive
O=C(Nc1ccccc1C(=O)Nc1ccccc1C(=O)O)c1ccccc1	inactive
COc1cccc(-c2ccc3c(N)c(C(=O)c4ccc(Br)cc4)sc3n2)c1	inactive
COc1cc(/C=C2\COC/C(=C\c3ccc(O)c(OC)c3)C2=O)ccc1O	31.6 µM (active)
